This passage reports Kd results from paper PMC5540273 (PLoS ONE, 2017).

As a reminder, the Kd is the equilibrium constant for the complex coming apart. Higher therefore signals a looser complex.

Where only a bound is given, the exact number is not on record here.

The test system of experiment [1] is JAK2(JH1domain-catalytic).
The test system of another experiment is T1, JNK1.
T1 construct: gene MAPK8

For a further experiment, the system named is T2, JNK2.
T2 construct: gene MAPK9

For another experiment, the system named is T3, JNK3.
T3 construct: gene MAPK10

For experiment [2], the system named is JAK1(JH2domain-pseudokinase).
The subject of experiment [3] is JAK3(JH1domain-catalytic).
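Further: kd values determined as follow-up on hits from a single-replicate KINOMEscan panel screen.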

In experiment [1], `O=C(NCCNc1ccnc(Nc2ccc(F)cc2)n1)Nc1ccc2c(c1)OCO2` [GSK1379882] gave a Kd of 2000 nM.
`COc1cc2nccc(Nc3ccc(OCc4ccc(NC(C)=O)cc4)cc3)c2cc1OC.Cl` [GW440135] returned a Kd with KIT of 7.4 nM.
As for `CCC(=O)c1c(-c2ccccc2)c2cc(Cl)ccc2c(=O)n1Cc1cc(S(C)(=O)=O)n(CCC(C)(C)O)n1`, the equilibrium dissociation constant (Kd) was found to be 19 nM in the experiment with JNK1, 15 nM in the experiment with JNK2 and 4.6 nM in the experiment on JNK3.
In turn, `CCn1c(-c2ccoc2)nc2cnccc21` [SB-733887] displayed an equilibrium dissociation constant (Kd) with INSR of more than 10 µM.
Take `CCc1nc(-c2cccc(C)c2)c(-c2ccncc2)s1`: the Kd in the experiment on JNK3 is 81 nM.
In the case of `Cc1cc(Nc2nc(-c3cccc(C)n3)nc3ccccc23)ccn1` [GW872411], the Kd in experiment [2] turned out to be 410 nM.
The same measure, in the same setting: then `Nc1nc(N)c2nc(-c3ccccc3)[nH]c2n1` [SKF-12778], with 150 nM.
For the compound `COC(=O)c1c(-c2ccccc2)c2cc(Br)ccc2c(=O)n1Cc1ccc(NC(=O)CCC(=O)O)cc1`, the Kd worked out at 58 nM in the experiment on JNK1, 66 nM in the experiment on JNK2 and 13 nM in the experiment with JNK3.
For `COc1cc(Nc2nccc(N3CCC(NC(=O)C(C)c4ccc(Cl)cc4)C3)n2)cc(OC)c1OC` (stereo not drawn) [GSK1379757], binding in experiment [1] was characterised by a dissociation constant (Kd) of 140 nM.
On to `CCC(=O)c1c(-c2ccccc2)c2cc(Cl)ccc2c(=O)n1Cc1cc(S(C)(=O)=O)n(CC(F)F)n1`, for which the figures for the Kd in the experiment on JNK1, in the experiment on JNK2 and in the experiment on JNK3 were 37 nM, 33 nM and 9.2 nM, respectively.
As to `CCC(=O)c1c(-c2ccccc2)c2cc(Cl)ccc2c(=O)n1Cc1cc(S(C)(=O)=O)n(CC(N)=O)n1`, the figures for the Kd in the experiment with JNK1, in the experiment on JNK2 and in the experiment with JNK3 were 160 nM, 120 nM and 60 nM, respectively.
Consider `COc1ccc(-n2cnc3c(N)ncnc32)cc1` [SKF-97236], for which the Kd in the experiment with KIT worked out at 200 nM.
In experiment [3], `COc1cc(Nc2ccnc3ccc(C(F)(F)F)cc23)cc(OC)c1OC` [GW577382] returned an equilibrium dissociation constant (Kd) of more than 10 µM.
